Here are results for four compounds from PubChem BioAssay (EPA / NIEHS).

Test [1] has as its target Myc proto-oncogene protein (Homo sapiens) (UniProt P01106). Put plainly: ATG_Myc_CIS: Attagene CIS-FACTORIAL HepG2 Assay for human Myelocytomatosis (Myc) Proto-Oncogene Transcription Factor (AID 2282990). The conditions noted are these: HepG2, Attagene cis-reporter transcription factor activity; actives raise or lower the signal. Summed up:
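HepG2 cells transiently transfected with multiple cis-promoter-driven reporter transcription units, so endogenous TF activity is read. After 24 h compound exposure, reporter mRNA was quantified by RT-PCR, 6-FAM labelling, HpaI digestion and capillary electrophoresis; bidirectional fit versus DMSO.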

The nature of test [2]: ATG_NRF2_ARE_CIS: Attagene CIS-FACTORIAL HepG2 Assay for human Nuclear Factor Erythroid 2 Related Factor 2 (NFR2) response to Antioxidant Response Elements (ARE) (AID 2282992).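 As to AC50: reporter mRNA level measured by RT-PCR and capillary electrophoresis fluorescence.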 The conditions noted are these: HepG2 Attagene ARE/NRF2 reporter, transcription factor activity; actives raise or lower the signal. In a few lines: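 HepG2 cells transiently transfected with multiplexed cis-element reporter constructs, 24 h after chemical dosing; reporter mRNA quantified by RT-PCR, fluorescent primer extension, HpaI digestion and capillary electrophoresis. Bidirectional fit relative to DMSO.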

Test [3] is described as follows: ATG_Oct_MLP_CIS: Attagene CIS-FACTORIAL HepG2 Assay for human Octamer-Binding Transcription Factor (Oct) (AID 2282993). Conditions: HepG2 Attagene cis-factorial Oct reporter, mRNA; actives raise or lower the signal. In a few lines:
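Readout is reporter transcript level from RT-PCR with fluorescent primer extension and capillary electrophoresis, fitted in both directions against DMSO. Transfected HepG2 reporter units report endogenous factor activity after 24 h dosing.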

Test [4] concerns the target Cellular tumor antigen p53 (Homo sapiens) (UniProt P04637). Put plainly: ATG_p53_CIS: Attagene CIS-FACTORIAL HepG2 Assay for human p53 Transcription Factor (AID 2282994). Conditions: HepG2 p53 cis-element reporter, Attagene mRNA; actives raise or lower the signal. Summed up:
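HepG2 cells transiently transfected with cis-regulated multiple reporter transcription units, dosed 24 h. Reporter mRNA measured by RT-PCR, 6-FAM primer extension, HpaI digestion and capillary electrophoresis; bidirectional fit relative to DMSO.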

The nature of test [5]: BSK_3C_TissueFactor: BioMAP Diversity Plus: 3C Assay for Tissue Factor Biomarker Activity (AID 2282997). Conditions: BioMAP 3C HUVEC, tissue factor biomarker readout; actives raise or lower the signal. Summed up: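 Human vascular primary cells (umbilical vein endothelium) received test chemical; Tissue Factor was determined by ELISA at 24 h, and both gain and loss of signal versus DMSO were fitted.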

Test [6] is described as follows: BSK_3C_VCAM1: BioMAP Diversity Plus: 3C Assay for Vascular cell adhesion molecule 1 (VCAM1) Biomarker Activity (AID 2282999). Conditions: BioMAP 3C HUVEC, VCAM1 ELISA, cytokine-stimulated; actives raise or lower the signal. In a few lines: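 Human umbilical vein endothelial cells were dosed with compound for 24 h, after which cell-surface VCAM-1 was quantified by ELISA. Bidirectional curve fitting used DMSO as negative control and activity baseline.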

A short description of test [7]: BSK_4H_Eotaxin3: BioMAP Diversity Plus: 4H Assay for Eotaxin 3 Biomarker Activity (AID 2283000).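 As to outcome: CCL26 protein level quantified by ELISA in parallel with SRB cytotoxicity check.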 The conditions noted are these: primary human endothelial cells (HUVEC); actives raise or lower the signal. In a few lines:
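Readout is Eotaxin-3 (CCL26) level by ELISA in primary human umbilical vein endothelial cells harvested 24 h after chemical exposure; activity fitted in both directions against DMSO control.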

The target of test [8] is human Peroxisome Proliferator-activated Receptor alpha (PPARa), PPARA (gene 5465) (UniProt Q07869). The experiment in a line: ATG_PPARa_TRANS: Attagene TRANS-FACTORIAL HepG2 Assay for human Peroxisome Proliferator-activated Receptor alpha (PPARa) (AID 2283001; active = hit-call score of the fitted dose curve at least 0.9, where 1 is the maximum;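 as to AC50: potency for gain of reporter signal over DMSO so agonist or activator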). In a few lines: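 HepG2 cells transiently transfected with multiplexed GAL4-UAS reporter units and chimeric NR-Gal4 constructs were dosed for 24 h. Reporter mRNA was measured by RT-PCR with fluorescent labelling and capillary electrophoresis; gain of signal fitted against DMSO.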

Read-out in test [9]: Intercellular Adhesion Molecule 1 (ICAM1), ICAM1 (gene 3383)
Put plainly: BSK_3C_ICAM1: BioMAP Diversity Plus: 3C Assay for Intercellular Adhesion Molecule 1 (ICAM1) Biomarker Activity (AID 2283003). Conditions: primary human endothelial cells (HUVEC); actives raise or lower the signal. In a few lines:
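Human vascular endothelial primary cells, 3C conditions, 24 h treatment. ICAM-1 by ELISA.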

A short description of test [10]: BSK_3C_Proliferation: Cell Proliferation Assessment in the BioMAP Diversity Plus: 3C Assay (AID 2283006).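 As to AC50: potency may reflect either rise or fall in cell number versus DMSO.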 Conditions: primary human endothelial cells (HUVEC). Summed up: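 Proliferation of human vascular endothelial primary cells after 48 h dosing, quantified as SRB-stained protein at 560 nm relative to DMSO.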
Test [11] has as its target Peroxisome proliferator-activated receptor gamma (Homo sapiens) (UniProt P37231). The experiment in a line: ATG_PPARg_TRANS: Attagene TRANS-FACTORIAL HepG2 Assay for human Peroxisome Proliferator-activated Receptor-gamma (PPARg) (AID 2283007; active = hit-call score of the fitted dose curve at least 0.9, where 1 is the maximum). Summed up: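 Transient transfection of HepG2 with GAL4-UAS-driven reporter units; chemical dosing 24 h; total RNA → oligo(dT) RT → PCR with reporter primers → 6-FAM primer extension → HpaI digest 2 h 37 C → capillary electrophoresis. Positive direction vs DMSO.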

Test [12] has as its target Nuclear receptor subfamily 1 group I member 2 (Homo sapiens) (UniProt O75469). The experiment in a line: ATG_PXR_TRANS: Attagene TRANS-FACTORIAL HepG2 Assay for human Pregnane X Receptor (PXR) (AID 2283008; active = hit-call score of the fitted dose curve at least 0.9, where 1 is the maximum). In a few lines: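 HepG2 cells transiently transfected with GAL4-UAS reporter units and PXR-Gal4 chimera, exposed 24 h. Reporter mRNA quantified by RT-PCR, fluorescent labelling, HpaI digestion and capillary electrophoresis; gain of signal vs DMSO.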

Test [13] deals with human RAR-related Orphan Receptor beta (RORb), RORB (gene 6096) (UniProt Q92753). Put plainly: ATG_RORb_TRANS: Attagene TRANS-FACTORIAL HepG2 Assay for human RAR-related Orphan Receptor beta (RORb) (AID 2283010; active = hit-call score of the fitted dose curve at least 0.9, where 1 is the maximum). In a few lines: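 In this TRANS-format test, human HepG2 cells express chimeric NR-Gal4 fusion proteins driving GAL4-UAS reporters. After 24 h dosing, reporter transcripts are measured by fluorescent RT-PCR/capillary electrophoresis, with DMSO as negative control.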

In test [14] the target is human RAR-related Orphan Receptor gamma (RORg), RORC (gene 6097) (UniProt P51449). Put plainly: ATG_RORg_TRANS: Attagene TRANS-FACTORIAL HepG2 Assay for human RAR-related Orphan Receptor gamma (RORg) (AID 2283011; active = hit-call score of the fitted dose curve at least 0.9, where 1 is the maximum). Summed up: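 Transient MRTU transfection of HepG2 (TRANS format, exogenous NR-Gal4 chimera). 24 h dosing. Total RNA → oligo(dT) RT → PCR → 6-FAM labelling → HpaI cut → CE. Gain vs DMSO.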

The nature of test [15]: ATG_NF_kB_CIS: Attagene CIS-FACTORIAL HepG2 Assay for human Nuclear Factor Kappa B (NF-kB) (AID 2282991). Conditions: HepG2 Attagene cis-factorial NF-kB reporter mRNA; actives raise or lower the signal. Summed up: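 Transient MRTU transfection of human HepG2 liver cells → 24 h chemical exposure → total RNA, oligo(dT) RT → PCR, 6-FAM primer extension, HpaI digest 2 h 37 C → CE fragment analysis. Bidirectional fitting, DMSO negative control.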

A short description of test [16]: BSK_3C_uPAR: BioMAP Diversity Plus: 3C Assay for Urokinase-type plasminogen activator receptor (uPAR) Biomarker Activity (AID 2282998). The conditions noted are these: BioMAP 3C HUVEC, uPAR biomarker ELISA; actives raise or lower the signal. In a few lines: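 Cell-surface uPAR on HUVEC (3C system) read by ELISA at 24 h post-treatment, with DMSO as baseline and fitting in both directions. Parallel cultures stained with SRB to flag overt cytotoxicity.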
(In general: In an ELISA, binding on a coated surface is turned into a signal by an enzyme label.)

In test [17] the target is human Peroxisome Proliferator-activated Receptor delta (PPARd), PPARD (gene 5467) (UniProt Q03181). Put plainly: ATG_PPARd_TRANS: Attagene TRANS-FACTORIAL HepG2 Assay for human Peroxisome Proliferator-activated Receptor delta (PPARd) (AID 2283002; active = hit-call score of the fitted dose curve at least 0.9, where 1 is the maximum). Summed up:
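HepG2 cells transiently transfected with multiplexed GAL4-UAS reporter units and exogenous chimeric NR-Gal4 proteins; 24 h compound exposure. Reporter mRNA measured by RT-PCR, 6-FAM labelling, HpaI digestion and capillary electrophoresis; gain of signal versus DMSO.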

Test [18] deals with human Retinoic Acid Receptor beta (RARb), RARB (gene 5915) (UniProt P10826). The experiment in a line: ATG_RARb_TRANS: Attagene TRANS-FACTORIAL HepG2 Assay for human Retinoic Acid Receptor beta (AID 2283004; active = hit-call score of the fitted dose curve at least 0.9, where 1 is the maximum). In a few lines:
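Readout is reporter mRNA induction: RNA reverse-transcribed, PCR-amplified, FAM-labelled, HpaI-cut and resolved by capillary electrophoresis. Transiently transfected HepG2 cells carrying exogenous NR–Gal4 chimeras were dosed for 24 h; activity fitted upward relative to DMSO.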

Test [19] deals with Retinoic acid receptor alpha (Homo sapiens) (UniProt P10276). Put plainly: ATG_RARa_TRANS: Attagene TRANS-FACTORIAL HepG2 Assay for human Retinoic Acid Receptor alpha (RARa) (AID 2283005; active = hit-call score of the fitted dose curve at least 0.9, where 1 is the maximum). In a few lines: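 HepG2 cells transiently transfected with multiple reporter units expressing chimeric RARα-GAL4 fusion, with GAL4-UAS-driven reporters. After 24 h compound exposure, reporter mRNA induction quantified by RT-PCR and capillary electrophoresis with fluorescent labeling; gain-of-signal fitted relative to DMSO control.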

For test [20], the target named is human Retinoic Acid Receptor gamma (RARg), RARG (gene 5916) (UniProt P13631). Put plainly: ATG_RARg_TRANS: Attagene TRANS-FACTORIAL HepG2 Assay for human Retinoic Acid Receptor gamma (RARg) (AID 2283009; active = hit-call score of the fitted dose curve at least 0.9, where 1 is the maximum). Summed up: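 HepG2, RARg-GAL4 TRANS system, 24 h exposure; reporter mRNA by RT-PCR + CE fluorescence; increase over DMSO.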

Records with an inconclusive call do not appear. The source holds several records for some structures; these can differ, active in one and inactive in another. Calls of active or inactive are those of the source. The calls were made as follows, unless noted: active = hit-call score of the fitted dose curve at least 0.9, where 1 is the maximum; inactive = score below 0.9.

Sequence of Cellular tumor antigen p53 (Homo sapiens) (P04637 whole entry, looked up): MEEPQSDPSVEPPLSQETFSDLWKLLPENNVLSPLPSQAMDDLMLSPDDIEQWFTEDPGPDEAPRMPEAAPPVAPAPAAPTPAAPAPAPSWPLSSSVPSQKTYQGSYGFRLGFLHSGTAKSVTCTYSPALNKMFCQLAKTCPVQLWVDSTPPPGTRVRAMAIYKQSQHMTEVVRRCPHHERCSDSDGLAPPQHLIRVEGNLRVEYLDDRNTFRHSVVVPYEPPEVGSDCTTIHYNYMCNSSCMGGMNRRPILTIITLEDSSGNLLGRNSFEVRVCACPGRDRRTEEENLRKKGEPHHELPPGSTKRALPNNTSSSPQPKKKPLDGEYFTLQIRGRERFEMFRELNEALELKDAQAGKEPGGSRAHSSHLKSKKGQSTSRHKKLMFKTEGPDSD
Sequence of human Retinoic Acid Receptor beta (RARb), RARB (gene 5915) (P10826 whole entry, looked up, the tested form may be a part): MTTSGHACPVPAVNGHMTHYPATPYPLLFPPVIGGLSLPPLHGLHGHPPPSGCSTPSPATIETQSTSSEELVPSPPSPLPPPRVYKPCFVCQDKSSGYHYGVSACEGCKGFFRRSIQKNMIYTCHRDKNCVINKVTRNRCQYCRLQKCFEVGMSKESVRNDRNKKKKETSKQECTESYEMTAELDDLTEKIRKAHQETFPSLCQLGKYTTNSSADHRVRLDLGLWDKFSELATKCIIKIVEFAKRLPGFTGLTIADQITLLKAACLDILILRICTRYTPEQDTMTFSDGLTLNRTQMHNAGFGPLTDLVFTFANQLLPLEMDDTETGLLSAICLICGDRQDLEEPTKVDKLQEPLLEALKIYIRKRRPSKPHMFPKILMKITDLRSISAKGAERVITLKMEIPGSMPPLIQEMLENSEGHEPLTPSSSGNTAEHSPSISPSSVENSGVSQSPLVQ
Sequence of Nuclear receptor subfamily 1 group I member 2 (Homo sapiens) (O75469 whole entry, looked up, the tested form may be a part): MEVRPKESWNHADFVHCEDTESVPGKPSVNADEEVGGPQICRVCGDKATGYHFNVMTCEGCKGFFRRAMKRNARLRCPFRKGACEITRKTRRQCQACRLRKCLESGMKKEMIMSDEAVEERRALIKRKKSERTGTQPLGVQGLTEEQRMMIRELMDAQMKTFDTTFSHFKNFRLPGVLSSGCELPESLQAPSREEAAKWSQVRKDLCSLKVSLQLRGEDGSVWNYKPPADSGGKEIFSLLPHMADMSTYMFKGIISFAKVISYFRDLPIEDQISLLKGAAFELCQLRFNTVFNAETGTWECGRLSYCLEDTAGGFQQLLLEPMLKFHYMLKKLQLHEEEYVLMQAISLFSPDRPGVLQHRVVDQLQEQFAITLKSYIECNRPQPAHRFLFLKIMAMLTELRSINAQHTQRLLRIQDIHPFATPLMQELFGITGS
Sequence of human RAR-related Orphan Receptor gamma (RORg), RORC (gene 6097) (P51449 whole entry, looked up, the tested form may be a part): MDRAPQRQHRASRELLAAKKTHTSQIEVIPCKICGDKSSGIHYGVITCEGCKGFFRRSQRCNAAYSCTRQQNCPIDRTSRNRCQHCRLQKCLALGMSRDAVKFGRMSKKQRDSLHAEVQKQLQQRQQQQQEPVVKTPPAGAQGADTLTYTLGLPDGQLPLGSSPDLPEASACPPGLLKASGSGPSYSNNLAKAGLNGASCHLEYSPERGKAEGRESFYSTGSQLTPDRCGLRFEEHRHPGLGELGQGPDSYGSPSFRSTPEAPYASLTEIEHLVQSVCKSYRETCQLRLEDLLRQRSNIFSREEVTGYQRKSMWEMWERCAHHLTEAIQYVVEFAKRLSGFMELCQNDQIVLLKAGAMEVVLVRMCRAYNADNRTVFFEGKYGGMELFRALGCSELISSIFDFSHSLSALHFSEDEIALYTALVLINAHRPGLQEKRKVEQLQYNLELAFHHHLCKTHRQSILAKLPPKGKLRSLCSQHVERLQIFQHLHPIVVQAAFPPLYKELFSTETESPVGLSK
Sequence of Myc proto-oncogene protein (Homo sapiens) (P01106 whole entry, looked up): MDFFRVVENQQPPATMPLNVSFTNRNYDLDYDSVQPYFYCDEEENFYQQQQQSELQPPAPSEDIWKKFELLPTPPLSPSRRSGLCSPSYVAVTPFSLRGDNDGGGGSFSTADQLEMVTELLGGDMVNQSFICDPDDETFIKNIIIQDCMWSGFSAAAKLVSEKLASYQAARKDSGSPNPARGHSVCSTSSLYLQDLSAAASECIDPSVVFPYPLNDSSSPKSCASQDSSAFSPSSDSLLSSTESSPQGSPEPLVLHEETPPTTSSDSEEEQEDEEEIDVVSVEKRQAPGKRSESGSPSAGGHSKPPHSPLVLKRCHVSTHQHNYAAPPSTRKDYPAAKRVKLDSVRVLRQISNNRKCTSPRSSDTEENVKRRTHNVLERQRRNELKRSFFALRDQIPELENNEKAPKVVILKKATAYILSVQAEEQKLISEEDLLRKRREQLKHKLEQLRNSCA
Sequence of human Peroxisome Proliferator-activated Receptor alpha (PPARa), PPARA (gene 5465) (Q07869 whole entry, looked up, the tested form may be a part): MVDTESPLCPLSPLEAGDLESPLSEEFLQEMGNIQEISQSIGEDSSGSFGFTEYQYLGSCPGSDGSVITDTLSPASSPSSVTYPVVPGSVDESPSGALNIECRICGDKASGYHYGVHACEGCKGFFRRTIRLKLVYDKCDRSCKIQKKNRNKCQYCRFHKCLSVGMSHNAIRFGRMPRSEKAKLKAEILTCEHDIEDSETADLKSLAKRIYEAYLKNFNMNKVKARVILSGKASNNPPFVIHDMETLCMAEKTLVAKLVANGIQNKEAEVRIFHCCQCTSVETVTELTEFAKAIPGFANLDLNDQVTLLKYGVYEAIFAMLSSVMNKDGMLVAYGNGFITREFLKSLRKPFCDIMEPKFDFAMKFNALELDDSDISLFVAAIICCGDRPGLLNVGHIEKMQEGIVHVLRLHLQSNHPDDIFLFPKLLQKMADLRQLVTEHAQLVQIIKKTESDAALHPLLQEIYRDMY
Sequence of Peroxisome proliferator-activated receptor gamma (Homo sapiens) (P37231 whole entry, looked up, the tested form may be a part): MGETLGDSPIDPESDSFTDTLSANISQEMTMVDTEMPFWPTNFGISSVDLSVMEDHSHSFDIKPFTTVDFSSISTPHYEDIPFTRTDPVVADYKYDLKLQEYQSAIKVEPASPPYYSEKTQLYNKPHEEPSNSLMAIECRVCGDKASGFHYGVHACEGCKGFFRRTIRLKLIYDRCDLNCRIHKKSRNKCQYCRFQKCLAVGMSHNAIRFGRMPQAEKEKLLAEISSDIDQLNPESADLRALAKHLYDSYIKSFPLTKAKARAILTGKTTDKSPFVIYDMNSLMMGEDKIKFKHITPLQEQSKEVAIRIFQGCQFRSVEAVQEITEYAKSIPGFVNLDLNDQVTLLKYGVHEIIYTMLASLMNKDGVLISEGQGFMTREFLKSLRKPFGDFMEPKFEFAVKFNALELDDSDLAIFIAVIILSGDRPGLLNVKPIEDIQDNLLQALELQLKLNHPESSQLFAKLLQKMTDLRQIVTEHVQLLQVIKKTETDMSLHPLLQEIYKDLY
Sequence of human Peroxisome Proliferator-activated Receptor delta (PPARd), PPARD (gene 5467) (Q03181 whole entry, looked up, the tested form may be a part): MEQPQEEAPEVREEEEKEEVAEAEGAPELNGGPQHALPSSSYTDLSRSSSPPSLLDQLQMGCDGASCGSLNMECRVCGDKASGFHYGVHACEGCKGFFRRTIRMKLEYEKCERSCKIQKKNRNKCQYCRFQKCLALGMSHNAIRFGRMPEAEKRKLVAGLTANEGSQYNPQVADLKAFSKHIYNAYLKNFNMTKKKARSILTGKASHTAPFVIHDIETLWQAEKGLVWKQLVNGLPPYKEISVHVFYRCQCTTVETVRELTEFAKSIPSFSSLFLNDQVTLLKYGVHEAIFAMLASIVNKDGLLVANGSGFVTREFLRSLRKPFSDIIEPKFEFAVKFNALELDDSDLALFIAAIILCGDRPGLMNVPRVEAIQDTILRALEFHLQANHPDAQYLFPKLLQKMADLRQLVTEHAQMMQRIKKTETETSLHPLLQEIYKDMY
Sequence of Retinoic acid receptor alpha (Homo sapiens) (P10276 whole entry, looked up, the tested form may be a part): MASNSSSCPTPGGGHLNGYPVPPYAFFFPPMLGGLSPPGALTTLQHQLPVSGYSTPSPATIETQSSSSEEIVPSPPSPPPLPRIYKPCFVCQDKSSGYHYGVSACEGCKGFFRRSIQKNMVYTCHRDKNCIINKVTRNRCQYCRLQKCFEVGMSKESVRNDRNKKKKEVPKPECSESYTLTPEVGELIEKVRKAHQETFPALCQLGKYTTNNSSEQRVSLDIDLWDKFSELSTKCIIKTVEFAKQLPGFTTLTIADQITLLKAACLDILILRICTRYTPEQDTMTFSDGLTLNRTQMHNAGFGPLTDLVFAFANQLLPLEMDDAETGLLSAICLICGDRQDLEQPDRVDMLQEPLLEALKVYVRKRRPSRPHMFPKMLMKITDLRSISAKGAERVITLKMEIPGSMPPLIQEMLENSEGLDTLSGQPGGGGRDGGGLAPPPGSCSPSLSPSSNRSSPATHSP
Sequence of human RAR-related Orphan Receptor beta (RORb), RORB (gene 6096) (Q92753 whole entry, looked up, the tested form may be a part): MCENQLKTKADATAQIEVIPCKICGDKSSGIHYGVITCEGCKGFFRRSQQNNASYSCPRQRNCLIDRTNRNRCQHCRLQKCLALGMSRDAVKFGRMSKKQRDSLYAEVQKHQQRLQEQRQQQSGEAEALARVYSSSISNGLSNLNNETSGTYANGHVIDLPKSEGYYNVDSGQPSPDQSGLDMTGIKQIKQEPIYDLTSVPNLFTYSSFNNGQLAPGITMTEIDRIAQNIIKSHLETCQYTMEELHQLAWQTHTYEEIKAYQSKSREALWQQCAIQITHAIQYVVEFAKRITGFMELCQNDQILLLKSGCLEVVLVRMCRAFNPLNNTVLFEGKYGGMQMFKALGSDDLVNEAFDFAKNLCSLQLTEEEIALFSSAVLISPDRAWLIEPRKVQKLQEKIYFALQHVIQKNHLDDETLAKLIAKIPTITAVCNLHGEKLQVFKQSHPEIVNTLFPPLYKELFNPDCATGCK

In general, AC50 refers to the concentration giving half of the maximal activity seen. With `Oc1ccc(C(c2ccc(O)cc2)C(Cl)(Cl)Cl)cc1`, the compound was classed as inactive in [1], in [2], in [3], in test [4], in test [8] and in test [11]. The result in test [12], in [13] and in test [14] was inactive. For the same compound, the AC50 in test [5] was 36.4 µM (active); in test [6] it was 30.3 µM (active); in [7], 31.4 µM (active); in [9], 27.6 µM (active); in test [10] it was 19.8 µM (active).
Take `CC1(C)C(C=C(Cl)Cl)C1C(=O)OCc1cccc(Oc2ccccc2)c1` (stereo not given): the result in [1], in test [3], in [4], in [6], in test [7] and in [8] was inactive. Also, the outcome in test [9], in test [13] and in [14] was inactive. Besides, the AC50 is 6.5 µM (active) in test [2], 4.29 µM (active) in test [10] and 20.2 µM (active) in test [12].
In the case of `CCCCOCCOCCOCc1cc2c(cc1CCC)OCO2`, the result in [1], in test [15], in test [3], in test [16], in test [6] and in [7] was inactive. The outcome in [8], in test [17], in [9], in test [18], in test [19] and in test [20] was inactive. Moreover, in [14], the result was inactive. Besides, the AC50 was 7.81 µM (active) in test [2], 24 µM (active) in test [10], 16.9 µM (active) in [11] and 13.3 µM (active) in test [12].
For the compound `CCOC(=O)c1ccc(O)cc1`, the compound was called inactive in test [1], in [2], in test [3], in [4], in test [16] and in test [6]. Moreover, the outcome in [7], in [8], in [17], in test [9], in test [18] and in test [19] was inactive. Further, the result in test [10], in test [12] and in test [20] was inactive. Further, the values for the AC50 in [3] and in test [8] were 100 µM (active) and 20.5 µM (active), respectively.
